# Source: PubChem BioAssay (National Center for Advancing Translational Sciences (NCATS))
# Sampled rows, rich in hits. Any-hit rate of the full collection: about 0.35%.
# Vif-APOBEC3F blk = qHTS for Inhibitors of Vif-A3F Interactions: qHTS; HeLa A3F-eYFP + Vif (tagged APOBEC3F with the HIV-1 protein that degrades it), YFP fluorescence increase; Potency, µM (top dose mostly 46.1 µM), for the others: at the top dose activity, negative = active; hit rate 0.2% among 390,000; AID 602313, 2012; further: % of control where 0% means no effect; nearly all actives have a fitted effect of over 65% in size
#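 HeLa cells stably expressing A3F-eYFP plus Vif, plated and incubated overnight at 37 deg C, then exposed to compounds overnight at 37 deg C. Blocked degradation read as raised yellow fluorescence (Ex 488/Em 500-530).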
# Epigenetic derep = Quantitative High-Throughput Screen for Regulators of Epigenetic Control; murine LDR cells, GFP reporter derepression, 30 h; hit rate 0.2% among 280,000; Potency, µM (top dose mostly 53.9 µM), inactives show at the top dose GFP activation, most hits filed as activators; AID 1865, 2009; further: % of control where 0% means no effect; nearly all actives have a fitted effect of over 60% in size
#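 Reporter derepression read as number of fluorescent GFP-positive objects, 20-120 um in size, counted by laser-scanning cytometer. Mouse LDR line with an epigenetically silenced CMV-GFP locus; compound incubation 30 h, 37 C.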
# GRP78 ERSR act = qHTS for Inducers of the Endoplasmic Reticulum Stress Response (ERSR) in Human Glioma: qHTS. U87-MG GRP78 promoter luciferase reporter, 16 h. Potency, µM, without a hit: top-dose activation, usual class: activators. hit rate 0.02% among 420,000. AID 602332, 2012; further: series mostly up to about 76 µM; % of control where 0% means no effect; nearly all actives have a fitted effect of over 35% in size
#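 Stably transfected U87-MG human glioma cells carrying a GRP78-based luminescent sensor were seeded at 1000 cells/well, pin-dosed with compounds and incubated 16 h. Luciferase reagent was then added, and end-point luminescence was read after 10 min at room temperature.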
# Vif-APOBEC3G blk = qHTS for Inhibitors of Vif-A3G Interactions: qHTS | DNA dC->dU-editing enzyme APOBEC-3G (Homo sapiens), Q9HC16 | HeLa A3G-eYFP + Vif (tagged APOBEC3G with the HIV-1 protein that degrades it), YFP fluorescence, overnight | Potency, µM (doses to about 46.1 µM), without a hit: at the highest dose activity, negative = active, hits mostly inhibitors | hit rate 0.076% among 410,000 | AID 602310, 2012; further: on the % scale 0 is the no-effect control and ±100 the full control effect; nearly all actives have a fitted effect of over 60% in size
# Target sequence (Q9HC16 whole entry, looked up): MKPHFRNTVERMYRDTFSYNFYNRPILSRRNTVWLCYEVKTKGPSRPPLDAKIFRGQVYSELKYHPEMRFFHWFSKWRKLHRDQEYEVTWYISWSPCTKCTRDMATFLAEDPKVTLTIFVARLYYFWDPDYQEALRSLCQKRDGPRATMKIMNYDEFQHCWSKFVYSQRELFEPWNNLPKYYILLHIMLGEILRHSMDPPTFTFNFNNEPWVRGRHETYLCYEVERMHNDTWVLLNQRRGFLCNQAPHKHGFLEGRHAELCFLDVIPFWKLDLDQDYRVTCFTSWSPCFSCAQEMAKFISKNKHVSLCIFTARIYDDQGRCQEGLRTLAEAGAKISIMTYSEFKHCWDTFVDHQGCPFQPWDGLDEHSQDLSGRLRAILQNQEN
#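 Read-out is eYFP fluorescence (Ex 488/Em 500-530) from Vif-expressing HeLa A3G-eYFP cells; more signal means A3G escaped Vif-mediated degradation. Cells plated overnight, compound pinned in, incubated overnight at 37 deg C.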
# The depositor's hits bear a star; ? = inconclusive; nt = no result given; ! = not confirmed by another sample. The call rests on the fitted dose curve; in most records, active means well fitted curve in the direction sought with a large enough effect; inconclusive means small, poorly fitted or top-dose-only effect, or another doubt; inactive means no such curve, though single readings can be large; an effect the other way counts as inactive or inconclusive. Potency means the concentration at half of the fitted maximal effect.
SMILES,Vif-APOBEC3F blk,Epigenetic derep,GRP78 ERSR act,Vif-APOBEC3G blk
Cc1cc(=O)n2nc(N3CCCC(C(=O)NCc4cccc(Br)c4)C3)sc2n1 (centres undefined),-12%,nt,0%,0%
CC(=O)Nc1sc2c(c1-c1nc3ccccc3s1)CN(C(C)C)CC2,10µM*,nt,-5%,13µM*
O=C(CCNS(=O)(=O)c1ccc2c(c1)CCN2C(=O)C1CC1)Nc1ccc(F)cc1F,3%,2%,-2%,-3%
CN(C)c1ccc(/C=C2\Cc3ccccc3C2=O)cc1,nt,nt,7%,3.2µM*
Cc1ccc(-n2c(O)c(C=Nc3ccc4c(c3)OCO4)c3ccccc3c2=O)cc1C,?,?,-7%,-11%
CN(C)c1ccc(/C=C2\SC(=S)N(Nc3ncc(C(F)(F)F)cc3Cl)C2=O)cc1,10µM*,14µM*,-2%,?
Cc1csc2ncnc(NNC(=O)c3ccc(Cl)cc3)c12,4%,35µM*,-5%,1%
COc1ccc2[nH]c3c(c2c1)CCNC3c1ccc([N+](=O)[O-])o1 (centres undefined),25µM*,nt,-3%,?
CC(=O)N/N=C/c1cc(C(C)(C)C)cc(/C=N/NC(C)=O)c1O,22µM*,4%,-8%,13µM*
COc1cc(-c2noc(C)c2-c2ccc3[nH]ccc3c2)cc(OC)c1OC,-1%,nt,1%,14µM*!
CCS(=O)(=O)N1N=C(c2cccc(NS(C)(=O)=O)c2)CC1c1ccc(C)cc1 (centres undefined),11µM*,22µM*,5%,?
C(=N\NC1=Nc2cccc3cccc1c23)/c1ccccc1,?,6%,1%,-5%
CC1CCCC/C1=N\NC(=S)Nc1cccnc1 (centres undefined),-7%,0%,-2%,10%
O=C1/C(=C/c2cccs2)CCC/C1=C\c1cccs1,-15%,nt,-2%,-12%
COC(=O)c1ccc(NC(=O)CCN2C(=O)NC(C)(C)C2=O)cc1,2%,nt,1%,5%
S=C(Nc1ccc(Br)cc1)NC1CCCCC1,1%,-1%,0%,1%
O=C1C(Nc2ccccc2)=CC(=O)c2ncccc21,nt,0%,-12%,nt
CN(C)c1ncc2nc(CCc3ccccc3)c(=O)n(Cc3cccs3)c2n1,nt,nt,-2%,nt
Oc1[nH]c2ccccc2c1N=Nc1cccc(Cl)c1,?,nt,?,-7%
CC(C)CN(c1ccccc1)S(=O)(=O)c1nnc(NC(=O)C2CCCCC2)s1,1%,28µM*,-4%,5%
O=C(CCc1ccc(O)c(O)c1)N/N=C/c1ccc2c(c1)OCO2,-25%,nt,22µM*,-17%
NC(=O)CC(NC(=O)Cc1ccc(Br)cc1)c1ccc(NCc2ccc(F)cc2)c([N+](=O)[O-])c1 (centres undefined),11µM*,?,-7%,?
Cc1cc(Nc2cc(Cl)ccc2C)n2nc(-c3ccccc3)nc2n1,5%,25µM*,-3%,0%
Cc1ccc(N2C(=O)c3cccc4c(N)ccc(c34)C2=O)c2cccnc12,?,4µM*,-7%,8%
COc1cc(/C=C2\SC(=S)N(Nc3ncc(C(F)(F)F)cc3Cl)C2=O)ccc1O,22µM*,1%,14%,?
SMILES,Vif-APOBEC3F blk,Epigenetic derep,GRP78 ERSR act,Vif-APOBEC3G blk
O=C(NCCc1ccccc1)c1ccc(Nc2nc3ccccc3n3nnnc23)cc1,-11%,11%,-4%,-6%
COc1ccc(NC(=O)CSc2nc(-c3cccs3)cc(C(F)(F)F)c2C#N)cc1,?,?,-2%,-9%
Cc1ccc(OC(C)C(=O)N=Nc2c(O)[nH]c3ccc([N+](=O)[O-])cc23)cc1 (centres undefined),-6%,1%,-3%,?
COc1ccc2nc(NC(=S)NC(=O)c3ccco3)sc2c1,10µM*,0%,0%,0%
COCc1cc(C)nc2sc(C(=O)Nc3ccc(OC(F)(F)F)cc3)c(N)c12,-5%,0%,-3%,1%
CN1/C(=C\C=N\O)C(C)(C)c2ccccc21,1%,2%,-7%,-11%
Cc1cccc(CCN(CC(=O)NCc2ccc(F)cc2)C(=O)c2csnn2)c1,-2%,nt,0%,1%
CC(C)N1CCc2c(sc(NC(=O)c3cc(-c4cccs4)nc4ccccc34)c2C(N)=O)C1,?,18µM*,-13%,7.1µM*
O=C1c2cccc3c([N+](=O)[O-])ccc(c23)C(=O)N1c1nccs1,?,?,-15%,?
COc1cc(Nc2nc3ccccc3n3nnnc23)cc(OC)c1OC,6.3µM*,?,4%,?
Cn1cccc1/C=C1\CCC/C(=C\c2cccn2C)C1=O,?,13µM*,-4%,?
COc1ccc2c(c1)C(=O)[C@@H](OC(=O)Nc1ccc(C)c(Br)c1)[C@H](c1ccc(OC)c(Br)c1)O2,nt,-1%,nt,nt
COc1ccc(C2C(O)C(c3c[nH]c4ccccc34)=NN2C(=O)CCl)cc1 (centres undefined),6%,nt,-14%,?
COc1ccc(-c2csc(/C(C#N)=C/Nc3ccc4c(c3)OCCO4)n2)cc1,?,10µM*,-2%,3%
O=C1c2cccc3c([N+](=O)[O-])ccc(c23)C(=O)N1c1ccc(Cl)cn1,?,14µM*,-10%,8%
O=C(COC(=O)/C=C/c1ccc(F)cc1)NCC1CCCO1 (centres undefined),4%,nt,4%,0%
N#C/C(=C\c1ccc(N2CCOCC2)o1)C(=O)NC1CCCCC1,?,4%,2%,?
CC(NC1=CC(=O)c2cccnc2C1=O)C(O)c1ccccc1 (centres undefined),?,nt,-14%,10µM*
CCN(CC)c1ccc2cc(-c3nnc(Nc4ccc(C)cc4)s3)c(=O)oc2c1,-625%,0.1µM*,-7%,4%
O=C(CCN1C(=O)/C(=C/C=C/c2ccccc2)SC1=S)Nc1ccccn1,?,14µM*,-8%,-9%
CCCOc1ccc2cc(C(=O)NCc3ccccc3)c(=O)oc2c1,32µM*,nt,4%,-229%
CCN(CC)c1ccc2cc(-c3nc(-c4ccccc4)no3)c(=O)oc2c1,?,14µM*,7%,-34%
Cc1ccc2oc(C(=O)Nc3sc4c(c3C(=O)NCc3ccccc3)CCCC4)cc(=O)c2c1,0%,-2%,-1%,-3%
CCN1C(=S)SC(=O)C1=C1C=C(C)N(Cc2ccco2)C(C)=C1,?,-1%,-6%,11µM*
O=C1c2cccc3c([N+](=O)[O-])ccc(c23)C(=O)N1O,5µM*,nt,?,11µM*
N#Cc1ccccc1OCC(=O)N1CCN(S(=O)(=O)c2ccc(Cl)cc2)CC1,2%,nt,-3%,2%
